This is a sample that favours compounds with a hit; in the whole collection about 1.6% have one here.
KCNQ2 pot: enhances the rat KCNQ2 potassium channel; O88943; CHO-K1 KCNQ2, FluxOR thallium flux fluorescence; active compounds read high; B-score at 10 µM; 0.54% of 310,000 active; AID 2239;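 active means fluorescence ratio B-score at least 3 SD of library B-scores, with initial fluorescence B-score within 3 of them, cut at about 5.3 in these data; same plate scores as AID 2156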;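 further: B-score of peak minus minimum over baseline fluorescence ratio after K+ and Tl+ stimulus; positive B-score means potentiation of KCNQ2 with more thallium influx and brighter signal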
KCNQ2 block: blocks the rat KCNQ2 potassium channel; CHO-K1 KCNQ2, FluxOR thallium flux, 20 min; active compounds read low; B-score at 10 µM; 1.1% of 310,000 active; AID 2156;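 active means fluorescence ratio B-score at most minus 3 library SDs, with starting brightness B-score within 2 library SDs, cut at about -5.5 in these data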
Kir21 conf inh: confirmation of mouse Kir2.1 potassium channel inhibitors | shares compounds with KCNQ2 pot | Kir2.1-expressing cells, FluxOR thallium flux fluorescence; active compounds read low | Tl flux remaining, % of negative control (active compounds read low), % at 10 µM | 41% of 2,300 active | AID 2032;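 active means Primary-screen hit whose thallium flux fell at least 3 control SD below untreated wells in both duplicates, with normal baseline fluorescence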
HEK293 ctr: alters thallium flux in parental HEK293 cells, Kir2.1 counter-screen | shares compounds with KCNQ2 pot | FluxOR thallium flux fluorescence; 0% = unstimulated blank wells | FluxOR signal as % of negative control (100 = no effect), % at 10 µM | 19% of 2,300 active;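 active means dye signal at least 3 control SD above or below untreated wells in both duplicates, raw fluorescence within 3, either direction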;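 further: percent is based on the flux ratio of peak minus minimum fluorescence over baseline F0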
CHO-K1 ctr: parental CHO-K1 activity in KCNQ2 potentiator counter-screen | 43% of 1,200 active | parental CHO-K1 cells, FluxOR thallium flux fluorescence; zero = vehicle mean+3SD, 100% = vehicle-minus-blank window | shares compounds with KCNQ2 pot | activity increase over 3SD of controls, % at 10 µM;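 active means signal rise of at least 3 SD above the untreated control mean, in both duplicate wells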;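 further: counter screen of KCNQ2 potentiator hits so any rise reflects channel-independent effects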
KCNQ1 sel pot: selectivity of KCNQ2 potentiators: effect on human KCNQ1; CHO KCNQ1 stable, FluxOR thallium flux fluorescence; beyond 3SD, as % of vehicle-control signal; shares compounds with KCNQ2 pot; 28% of 1,200 active; activation over 3SD threshold, % at 10 µM; AID 2283;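 active means fluorescence ratio rise of at least 3 SD of vehicle wells above their mean, in both replicate wells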
KCNQ2 pot confirm: rat KCNQ2 channel potentiator confirmation. CHO-KCNQ2 cells, FluxOR thallium flux fluorescence. potentiation, less the hit threshold, % at 10 µM. 68% of 1,200 active. shares compounds with KCNQ2 pot;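 active means fluorescence ratio rising 3 SD or more over the vehicle control mean in both replicates, plus primary screen hit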;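 further: peak minus minimum thallium fluorescence divided by baseline after K/Tl stimulus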
Kir2-1 sel: mouse Kir2.1 off-target activity of KCNQ2 potentiators | activity over 3SD threshold, % at 10 µM | HEK293 Kir2.1, FluxOR thallium flux fluorescence | 2% of 1,200 active | shares compounds with KCNQ2 pot;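 active means fluorescence ratio rise of at least 3 SD above the vehicle-control mean, seen in both replicates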
KCNQ2 W236L pot: potentiates the retigabine-insensitive rat KCNQ2 W236L mutant channel; current increase over 3SD of negative controls (%), active compounds read high, % at 25 µM; CHO KCNQ2-W236L, automated patch clamp current; shares compounds with KCNQ2 pot; 10% of 940 active;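 active means current increase at least 3 SD of the untreated controls above them in both duplicate recordings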
Target sequence (O88943 whole entry W236L, looked up): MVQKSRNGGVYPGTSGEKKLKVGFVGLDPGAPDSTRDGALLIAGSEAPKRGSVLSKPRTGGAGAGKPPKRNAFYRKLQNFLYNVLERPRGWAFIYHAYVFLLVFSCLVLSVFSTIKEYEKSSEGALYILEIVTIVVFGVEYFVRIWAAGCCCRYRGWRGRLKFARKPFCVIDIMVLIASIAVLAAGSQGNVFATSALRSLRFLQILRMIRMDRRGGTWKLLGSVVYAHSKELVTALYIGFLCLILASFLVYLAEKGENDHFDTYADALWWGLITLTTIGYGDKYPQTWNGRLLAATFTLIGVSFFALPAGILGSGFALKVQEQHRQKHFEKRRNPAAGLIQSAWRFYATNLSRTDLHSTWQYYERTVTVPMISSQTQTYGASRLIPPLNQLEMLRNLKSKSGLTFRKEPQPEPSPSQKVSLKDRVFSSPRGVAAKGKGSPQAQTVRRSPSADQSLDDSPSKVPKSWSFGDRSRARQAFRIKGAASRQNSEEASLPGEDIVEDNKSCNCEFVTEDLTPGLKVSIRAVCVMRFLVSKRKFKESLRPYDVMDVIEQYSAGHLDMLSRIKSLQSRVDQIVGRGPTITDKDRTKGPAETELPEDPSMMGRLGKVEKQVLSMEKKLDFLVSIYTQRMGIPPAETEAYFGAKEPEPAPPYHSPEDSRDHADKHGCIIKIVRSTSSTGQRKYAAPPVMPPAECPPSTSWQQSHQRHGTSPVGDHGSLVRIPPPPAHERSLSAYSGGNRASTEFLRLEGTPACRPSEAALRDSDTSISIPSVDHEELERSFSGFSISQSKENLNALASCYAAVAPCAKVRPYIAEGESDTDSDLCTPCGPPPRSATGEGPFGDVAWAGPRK
A number is an active result; . = inactive; / = not tested or not shown.

SMILES	KCNQ2 pot	KCNQ2 block	Kir21 conf inh	HEK293 ctr	others
CCCCN1C(=O)C(=Nc2cccc3cnccc23)c2ccccc21	/	.	36%	.
COc1ccc(CN2CCNC(=O)C2CC(=O)N2CCCN(C(C)=O)CC2)c(OC)c1 (configuration not stated)	/	.	/	/
Cc1ccc2nsnc2c1S(=O)(=O)Nc1cccc2nsnc12	6.1	.	.	238%
CC(=O)/C=C/n1c(=S)oc2ccccc21	5.4	.	.	.	CHO-K1 ctr=.;KCNQ1 sel pot=.;KCNQ2 pot confirm=.;Kir2-1 sel=.
CC1CSC(N(C(=O)c2ccc(S(C)(=O)=O)cc2)c2ccc(Cl)cc2)=N1 (configuration not stated)	/	.	/	/
Cc1cc(Cl)ccc1OC(C)C(=O)NC(C)C1CCCO1 (configuration not stated)	/	.	56.5%	.
O=C(Cc1ccc(Cl)c(Cl)c1)Nc1ccccc1N1CCOCC1	.	.	/	/
COc1ccc(NC(=O)c2cc(=O)[nH]c(=O)[nH]2)cc1S(=O)(=O)Nc1ccccc1Cl	.	.	/	/
CSCCC(NC(=O)OCc1ccccc1)C(=O)NCc1cccnc1 (configuration not stated)	.	.	/	/
O=C(Nc1ccc(CSc2ccccc2)cc1)c1ccco1	6.9	.	.	.	CHO-K1 ctr=76;KCNQ1 sel pot=.;KCNQ2 pot confirm=.;Kir2-1 sel=.;KCNQ2 W236L pot=.
N#C/C(C(=O)N1CCCC1)=C1/N=C(N)c2ccccc21	.	.	/	/
CN(Cc1ccccc1)CC(O)COc1ccc(CNCc2cccnc2)cc1 (configuration not stated)	/	.	/	/
CCSc1nc2c(sc3ccccc32)c(=O)n1C(C)C	6.03	.	.	243.5%	CHO-K1 ctr=29.2;KCNQ1 sel pot=1.2;KCNQ2 pot confirm=24.9;Kir2-1 sel=.;KCNQ2 W236L pot=.
CC(Oc1ccccc1)C(=O)N=C1SC2CS(=O)(=O)CC2N1Cc1ccccc1 (configuration not stated)	.	.	/	/
Cc1cc(C)cc(OCC(=O)Nc2ccccc2N2CCCCC2)c1	/	.	/	/
CC1=NN(C(N)=S)C(=O)C1N=Nc1ccccc1Cl (configuration not stated)	/	.	/	/
O=C(COC(=O)CNC(=O)c1ccc(Cl)c([N+](=O)[O-])c1)NC(=O)c1ccccc1	.	.	/	/
O=C(c1ccccc1)c1ccc(OCC(O)CNCc2ccc(F)cc2)cc1 (configuration not stated)	/	.	26%	.
CCC(C)N1CCC(Oc2ccc(C(=O)NCc3ccccn3)cc2)CC1 (configuration not stated)	/	.	/	/
COc1ccc(CN(C(=O)c2ccco2)c2ccccc2)cc1	.	.	/	/
CCC1=NN(C(=O)COc2ccccc2C)C(O)(c2ccncc2)C1 (configuration not stated)	/	.	/	/
O=C(N/N=C/c1ccc(-c2ccc(Br)cc2)o1)c1ccc2c(c1)OCO2	/	.	/	/
S=C(Nc1ccc(Oc2ccccc2)cc1)Nc1cccnc1	17.8	.	.	.	CHO-K1 ctr=8.9;KCNQ1 sel pot=.;KCNQ2 pot confirm=83.0;Kir2-1 sel=.;KCNQ2 W236L pot=4.7%
Cc1ccc(Oc2ccccc2NC(=O)CN2C(=O)NC3(CCCC3)C2=O)cc1	6.35	.	.	.	CHO-K1 ctr=26.0;KCNQ1 sel pot=22.3;KCNQ2 pot confirm=13.2;Kir2-1 sel=.;KCNQ2 W236L pot=.
Cc1ccc(F)c([C@H]2C3C=CCC(c4ccccc4)C3C(=O)N2Cc2ccccc2)c1 (some centres not stated)	/	.	/	/
SMILES	KCNQ2 pot	KCNQ2 block	Kir21 conf inh	HEK293 ctr	others
CCn1ncc(Cl)c1C(=O)NC(=S)Nc1ccccc1Br	7.09	.	.	231.5%	CHO-K1 ctr=12.1;KCNQ1 sel pot=54.9;KCNQ2 pot confirm=53.2;Kir2-1 sel=.;KCNQ2 W236L pot=.
N/C(=N\OC(=O)Nc1ccccc1)c1cccc(C(F)(F)F)c1	11	.	.	.	CHO-K1 ctr=.;KCNQ1 sel pot=9.0;KCNQ2 pot confirm=23;Kir2-1 sel=.;KCNQ2 W236L pot=.
COc1cc(C)c(S(=O)(=O)NOCc2ccccc2)c(C)c1C	/	.	.	.
COc1ccc(C(=O)N(CCc2ccccc2)Cc2ccccc2)cc1S(=O)(=O)N1CCOCC1	/	.	/	/
CN(C)C(=O)c1ccccc1Sc1cc(Cl)ccc1Cl	/	.	47.0%	.
CCCCN1C(=O)c2ccc(C(=O)NCCN3C(=O)S/C(=C\c4cccnc4)C3=O)cc2C1=O	.	.	/	/
C[C@@H]1CC[C@]2(O[C@H](CCO)C[C@H](O)[C@H]2O)O1	.	.	/	/
COC(=O)c1cc(-c2ccc3c(c2)OCO3)nc2ccccc12	.	.	/	/
Clc1ccccc1OCc1nnc2n1CCCCC2	.	.	/	/
O=C(O)CCc1ccc(-c2ccc(F)cc2)n1CC(=O)O	/	.	/	/
COc1cc(-c2nc3cnccn3c2Nc2ccccc2)ccc1O	.	.	/	/
CC1=C(C(=O)Nc2cccc(C(=O)N3CCN(c4cccc(C(F)(F)F)c4)CC3)c2)SCCO1	/	.	/	/
COc1cc(CNc2ncc(-c3ccc(Cl)cc3)n2C)cc(OC)c1OC	/	.	/	/
COc1cc(CNC(C)c2ccccc2)cc(Cl)c1OCC(=O)Nc1ccccc1 (configuration not stated)	/	.	60.0%	.
Cc1ccc2cc(NC(=O)c3ccccc3C)ccc2n1	/	.	/	/
CCCCN(C)C(=O)Cn1ncc2c3ccccc3n(CCC)c2c1=O	6	.	.	.	CHO-K1 ctr=113;KCNQ1 sel pot=.;KCNQ2 pot confirm=.;Kir2-1 sel=.;KCNQ2 W236L pot=.
CC1=NC(C)(C)Cc2cc(C)c(C)cc21	.	.	/	/
CC1Oc2cc3oc4c(O)c5c(cc4c(=O)c3c(O)c2C1(C)C)C=CC(C)(C)O5 (configuration not stated)	/	.	/	/
COc1ccccc1N1CCN(C(=O)c2cn(C)c3ccc(S(=O)(=O)N4CCOCC4)cc3c2=O)CC1	.	.	/	/
CC(C)(C)OC(=O)NNC(=O)c1cccs1	/	.	/	/
COC(=O)N1C/C=C\C(c2ccc(OC)cc2)N(Cc2ccc(F)cc2)C(=O)C1 (configuration not stated)	.	.	/	/
COCCNC(=O)/C(C#N)=C/c1ccc(OC(=O)c2cccs2)c(OC)c1	/	.	.	.
COc1ccc(NC(=O)CSCC(=O)Nc2ccccc2N2CCCCC2)cc1	6.7	.	/	/	CHO-K1 ctr=19;KCNQ1 sel pot=60;KCNQ2 pot confirm=.;Kir2-1 sel=.
Cc1ccc(-c2cc(C(=O)O)c3cc(Br)ccc3n2)o1	.	.	/	/
Cc1[nH][nH]c(=O)c1C(c1ccc(-c2cccc(Cl)c2)o1)c1c(C)[nH][nH]c1=O	.	-5.87	.	.
SMILES	KCNQ2 pot	KCNQ2 block	Kir21 conf inh	HEK293 ctr	others
O=C(CSc1nc(-c2ccco2)cc(C(F)(F)F)n1)N1CCN(c2cccc(Cl)c2)CC1	7.9	.	.	76%	CHO-K1 ctr=15;KCNQ1 sel pot=60;KCNQ2 pot confirm=.;Kir2-1 sel=.
CCCc1cc(-c2n[nH]c(=S)n2CC)cs1	.	.	/	/
CCOC(=O)Cn1c(S(=O)(=O)Cc2ccccc2)nc2ccccc21	.	.	/	/
CCCOc1ccc(C(CC(=O)O)NC(=O)c2sc3ccccc3c2Cl)cc1 (configuration not stated)	.	.	/	/
C=CCn1c(COc2ccc(Cl)cc2)nnc1SCC(=O)N/N=C/c1cccc(O)c1	.	.	/	/
COc1ccc(NC(=O)CCCc2ccccc2)c(OC)c1	5.5	.	.	.	CHO-K1 ctr=93;KCNQ1 sel pot=.;KCNQ2 pot confirm=8.7;Kir2-1 sel=.;KCNQ2 W236L pot=.
